# Rows were chosen to be rich in hits. Some 2.3% of all compounds tested hit in one or more screens of this group.
# ANO1 block: mouse TMEM16A channel inhibition, primary screen | HEK293 TMEM16A/YFP iodide influx fluorescence, ionomycin | normalized B-score (activity score, 25-100; higher = stronger inhibition) at 10 µM | hit rate 1.2% among 310,000 | AID 588511;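 active means ratio plate-corrected score three or more library SD toward inhibition, starting fluorescence score within five deviations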;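 further: score derived from kinetic fluorescence span divided by baseline fluorescence per well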
# CHT allo act: allosteric activators of human choline transporter CHT; CHT-expressing cells, membrane potential dye, choline EC20; hits give high values; LV-AA mutant CHT in HEK293 cells; AID 488977; B-score at 10 µM; hit rate 0.49% among 310,000;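 active means initial fluorescence not abnormally high and integrated response B-score, plate-corrected, over 3 SD above library mean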
# Target sequence (Q9GZV3 whole entry, looked up): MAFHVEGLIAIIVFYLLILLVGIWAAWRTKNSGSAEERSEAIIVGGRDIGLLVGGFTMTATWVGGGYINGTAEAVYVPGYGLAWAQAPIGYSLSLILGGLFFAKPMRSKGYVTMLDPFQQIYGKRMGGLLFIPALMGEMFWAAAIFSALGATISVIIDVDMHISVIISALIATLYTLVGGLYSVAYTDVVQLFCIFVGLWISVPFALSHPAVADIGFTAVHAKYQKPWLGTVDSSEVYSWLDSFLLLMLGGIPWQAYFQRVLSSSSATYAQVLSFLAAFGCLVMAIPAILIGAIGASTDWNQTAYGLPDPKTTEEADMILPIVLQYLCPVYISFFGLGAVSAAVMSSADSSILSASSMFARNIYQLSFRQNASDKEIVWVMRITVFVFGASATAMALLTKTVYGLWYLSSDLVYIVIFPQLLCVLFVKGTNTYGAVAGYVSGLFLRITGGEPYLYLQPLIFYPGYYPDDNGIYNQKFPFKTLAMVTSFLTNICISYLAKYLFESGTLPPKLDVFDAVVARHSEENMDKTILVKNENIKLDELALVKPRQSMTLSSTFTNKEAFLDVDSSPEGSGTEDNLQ
# CHT inh: inhibits the human high affinity choline transporter; Q9GZV3; CHT-expressing cells, membrane potential dye, choline response; hits give low values; B-score at 10 µM; hit rate 0.86% among 310,000; AID 488975;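 active means B-score over 3 SD under the library average, and starting fluorescence ratio not unusually high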;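 further: choline stimulus applied at its EC90 after an EC20 pre-addition; B-score computed on integrated fluorescence ratio after choline addition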
# ANO1 activ: mouse TMEM16A channel activation, primary screen; Q8BHY3; hit rate 0.3% among 340,000; HEK293 TMEM16A/YFP-H148Q/I152L, iodide quench fluorescence; hits give low values; B-score at 10 µM;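 active means fluorescence-ratio B-score plate-corrected deviation score at least 3 library SD below zero, with starting fluorescence score within 5 deviations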;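 further: channel opened by trigger with iodide after compound preincubation; score built on the fluorescence ratio of max minus min over baseline; more negative score means more quench and so TMEM16A activation or potentiation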
# CHT inh conf: human CHT inhibition, confirmatory screen; hit rate 70% among 2,400; AID 493221; CHT-expressing cells, choline membrane potential dye; LV-to-AA substituted CHT, HEK293 cells; CHT activity remaining % of control (hits give low values), % at 10 µM; shares compounds with CHT inh;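 active means choline transporter activity left, mean of duplicates at 10 µM, below buffer-only control mean minus 3 SD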;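 further: depolarization triggered by choline at its EC90 following an EC20 pre-addition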
# HEK293 CHT ctr: counter-screen for CHT inhibitors: effect in parental HEK293 cells | shares compounds with CHT inh | membrane potential dye, choline response; active = decrease or increase beyond buffer ±3SD | membrane potential ratio readout (active if shifted either direction beyond buffer ±3SD; no single direction) at 10 µM | hit rate 4% among 2,400 | AID 493222;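 further: parental cells lack the transporter so any hit is non-specific; ratio is peak minus trough fluorescence over baseline after EC90 choline challenge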
# A number is an active result; 0 = inactive; - = no result given.
SMILES,ANO1 block,CHT allo act,CHT inh,ANO1 activ,CHT inh conf,HEK293 CHT ctr
Cc1ccc(C(=O)CSc2n[nH]c(-c3ccco3)n2)cc1C,0,0,-5.1,0,50%,0
O=C(Nc1ccccc1)c1nnn(Cc2ccccc2)c1NC(=O)C(F)(F)F,0,0,-5,0,32%,0
COC(=O)C1CCN(C(=O)c2cc3c(=O)n4cccc(C)c4nc3n2Cc2ccccc2)CC1,0,0,0,0,-,-
CC1CC1C(=O)OCC(=O)Nc1cc(S(=O)(=O)N2CCCCC2)ccc1Cl (centres undefined),-,-,-,0,-,-
O=C(NCCCN1CCOCC1)c1cc(-c2ccccc2)nc2ccccc12,0,0,0,0,-,-
CCc1cccc(NC(=O)C2CCCN(S(=O)(=O)c3cccnc3)C2)c1 (centres undefined),0,0,0,0,-,-
Cc1cc(/C=N/NC(=O)C(=O)NCc2ccccn2)c(C)n1-c1ccccc1,0,0,-7,0,34%,0
O=C(c1ccco1)N1CCN(C(=O)c2cc3sccc3n2Cc2ccccc2)CC1,0,0,-5.9,0,0,0
CCOC(=O)c1sc(=S)n(-c2ccccc2)c1N(C(C)=O)C(C)=O,0,0,-6.2,0,65%,0
Cc1nnc(SCc2ccccc2)[nH]c1=O,0,0,0,0,-,-
O=C1OCCC1Sc1nnc(-c2ccccc2Cl)n1Cc1ccccc1 (centres undefined),0,0,-6.9,0,0,0
CC(C)c1cc(O)c(-c2ccccc2)c(=O)n1-c1ccc(Cl)cc1,0,0,-5,0,0,0
CC(=O)N1CCSc2ccc(S(=O)(=O)NCCc3ccc(C)cc3)cc21,0,0,0,0,-,-
NC(N)=Nc1nc(C2COc3ccccc3O2)cs1 (centres undefined),0,0,-8.8,0,46%,0
Nc1cc(=O)[nH]c(SCC(=O)Nc2cc(S(=O)(=O)N3CCCCC3)ccc2Cl)n1,-,-,-,0,-,-
Cc1ccc[n+](CC(=O)c2ccccc2)c1,0,0,0,-,-,-
Cc1c(N(C)C)c(=O)n(-c2ccccc2)n1C,-,-,-,0,-,-
CC(C)(Cc1ccccc1)/[N+]([O-])=C\c1ccc(C(F)(F)F)cc1,0,0,0,0,-,-
CCOC(=O)c1c(-c2ccc(C)cc2)csc1NC(=O)C1CC=CCC1C(=O)O (centres undefined),0,0,0,0,-,-
Cc1c(O)ccc2c(-c3ccccc3)cc(=O)oc12,0,0,0,0,-,-
COc1cc(Cl)c(C)cc1NC(=O)c1cccc(OC)c1OC,0,0,0,0,-,-
COc1ccc(C(=O)C[n+]2cccc(C)c2)cc1,0,0,-8.5,0,6.4%,0
CC(C)CCSc1cc(NCCO)c([N+](=O)[O-])c2nonc12,0,0,-5.8,0,0,0
Cc1[nH]c2ccccc2c1N=Nc1c(C)n(C)n(-c2ccccc2)c1=O,0,0,-13,0,0,0
COc1cc(SC)ccc1C(=O)NC1CCCCC1,0,0,-6.2,0,0,0
SMILES,ANO1 block,CHT allo act,CHT inh,ANO1 activ,CHT inh conf,HEK293 CHT ctr
COc1ccc(-n2cc(C(=O)c3cc(Cl)ccc3O)cc(C#N)c2=O)cc1,0,0,0,0,-,-
Cc1cc[n+](Cc2ccc([N+](=O)[O-])cc2)cc1,0,0,0,0,-,-
CSc1nc2ccsc2c(=O)n1-c1ccccc1,0,0,0,0,-,-
CC(NC(=O)/C(C#N)=C/c1ccc([N+](=O)[O-])o1)c1ccccc1 (centres undefined),0,0,-5.3,0,62%,0
CCn1c(=O)cc(SCC(=O)Nc2ccc(OC)c(OC)c2)c2ccccc21,0,0,-6,0,0,0
COc1ccc(C(=O)N(C)C2CCCc3ccccc32)cc1OC1CCN(C(C)C)CC1 (centres undefined),0,0,-9.97,0,14.5%,0

# Assay outcomes deposited in PubChem by Johns Hopkins Ion Channel Center.
